Read-out in assay [1]: Vascular endothelial growth factor receptor 2 (Homo sapiens) (UniProt P35968)
Put plainly: BSK_4H_VEGFRII: BioMAP Diversity Plus: 4H Assay for Vascular endothelial growth factor receptor 2 (VEGFR2) Biomarker Activity (AID 2283031). The settings on record: primary human endothelial cells (HUVEC); actives raise or lower the signal. Put shortly: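 VEGFRII levels on human vascular endothelial primary cells were determined by ELISA at 24 hours post-dosing, with gain- or loss-of-signal fitted against DMSO controls.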

Read-out in assay [2]: Human Leukocyte Antigen - DR isotype (HLADR), HLA-DRA (gene 3122)
Kind of assay: BSK_BE3C_HLADR: BioMAP Diversity Plus: BE3C Assay for Human Leukocyte Antigen - DR isotype (HLADR) Biomarker Activity (AID 2283032). As to conditions: primary human bronchial epithelial cells; actives raise or lower the signal. In a few lines: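 Cell-surface HLA-DR ELISA readout at 24 h after dosing in the BE3C primary human lung bronchial epithelial system; gain or loss of signal against DMSO, with parallel sulforhodamine B staining of total protein for overt cytotoxicity.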

Read-out in assay [3]: Vascular cell adhesion molecule 1 (VCAM1), VCAM1 (gene 7412)
Put plainly: BSK_4H_VCAM1: BioMAP Diversity Plus: 4H Assay for Vascular cell adhesion molecule 1 (VCAM1) Biomarker Activity (AID 2283033).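 For outcome: cell-surface VCAM-1 protein measured by ELISA.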 As to conditions: primary human endothelial cells (HUVEC); actives raise or lower the signal. Put shortly: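 VCAM-1 ELISA read 24 h after chemical dosing of HUVEC in the BioMAP 4H system, with gain or loss of signal fitted relative to DMSO. Parallel SRB staining (560 nm) checked overt cytotoxicity.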

Read-out in assay [4]: Interferon-gamma inducible Protein 10 (IP10), CXCL10 (gene 3627)
Put plainly: BSK_BE3C_IP10: BioMAP Diversity Plus: BE3C Assay for Interferon-gamma inducible Protein 10 (IP10) Biomarker Activity (AID 2283034). As to conditions: primary human bronchial epithelial cells; actives raise or lower the signal. In a few lines:
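IP-10 quantified by ELISA in human primary bronchial epithelial cell cultures at 24 hours post-dosing. Gain or loss of signal fitted relative to DMSO; parallel SRB staining assessed overt cytotoxicity.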

Read-out in assay [5]: Monokine induced gamma interferon (MIG), CXCL9 (gene 4283)
Kind of assay: BSK_BE3C_MIG: BioMAP Diversity Plus: BE3C Assay for Monokine induced gamma interferon (MIG) Biomarker Activity (AID 2283035). The settings on record: primary human bronchial epithelial cells; actives raise or lower the signal. In a few lines: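 ELISA quantified MIG after 24 h exposure of primary bronchial epithelial cultures, analysed in both directions relative to DMSO. Cytotoxicity tracked in parallel cultures by sulforhodamine B staining.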

Read-out in assay [6]: Transforming growth factor beta 1 (TGFb1), TGFB1 (gene 7040)
Kind of assay: BSK_BE3C_TGFb1: BioMAP Diversity Plus: BE3C Assay for Transforming growth factor beta 1 (TGFb1) Biomarker Activity (AID 2283036;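 note: TGF-b1 protein level measured by ELISA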). The settings on record: primary human bronchial epithelial cells; actives raise or lower the signal. Put shortly:
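ELISA readout of TGF-b1 from human lung bronchial epithelial primary cells, taken 24 h post-treatment. Gain or loss of signal fitted relative to DMSO baseline, with parallel SRB staining for overt cytotoxicity.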

Read-out in assay [7]: Plasminogen activator inhibitor-1 (PAI1), SERPINE1 (gene 5054)
Kind of assay: BSK_BE3C_PAI1: BioMAP Diversity Plus: BE3C Assay for Plasminogen activator inhibitor-1 (PAI1) Biomarker Activity (AID 2283037). As to conditions: primary human bronchial epithelial cells; actives raise or lower the signal. In a few lines: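 PAI-1 was measured by ELISA in human primary bronchial epithelial cultures 24 h after chemical dosing, with cytotoxicity checked by SRB total-protein staining in parallel cultures. Activity was fitted in both directions relative to DMSO.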

Read-out in assay [8]: urokinase plasminogen activator (uPA), PLAU (gene 5328)
Kind of assay: BSK_BE3C_uPA: BioMAP Diversity Plus: BE3C Assay for urokinase plasminogen activator (uPA) Biomarker Activity (AID 2283038).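 Note: uPA protein level quantified by ELISA in cell cultures; uPA read one day after compound addition.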 The settings on record: primary human bronchial epithelial cells; actives raise or lower the signal. Put shortly: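 Measured by ELISA: uPA from human primary bronchial epithelial cells 24 h after chemical treatment. Values derive from bidirectional curve fitting with DMSO serving as negative control. Total protein by SRB staining in parallel wells flagged overt cytotoxicity.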

Read-out in assay [9]: Urokinase-type plasminogen activator receptor (uPAR), PLAUR (gene 5329)
Put plainly: BSK_BE3C_uPAR: BioMAP Diversity Plus: BE3C Assay for Urokinase-type plasminogen activator receptor (uPAR) Biomarker Activity (AID 2283039).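 Note: cells exposed to compound for one day before measurement.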 The settings on record: primary human bronchial epithelial cells; actives raise or lower the signal. In a few lines: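 uPAR levels were measured by ELISA after 24 h compound treatment of primary human bronchial epithelial cells, fitted in both directions relative to DMSO. Parallel SRB staining served as the cytotoxicity read-out.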

Read-out in assay [10]: Interleukin-6 (IL6), IL6 (gene 3569)
Kind of assay: BSK_CASM3C_IL6: BioMAP Diversity Plus: CASM3C Assay for Interleukin-6 (IL6) Biomarker Activity for (AID 2283040). As to conditions: primary human coronary artery smooth muscle cells; actives raise or lower the signal.

Read-out in assay [11]: Tissue plasminogen activator (tPA), PLAT (gene 5327)
Kind of assay: BSK_BE3C_tPA: BioMAP Diversity Plus: BE3C Assay for Tissue plasminogen activator (tPA) Biomarker Activity (AID 2283041).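 Note: tPA level quantified by ELISA one day after compound addition.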 The settings on record: primary human bronchial epithelial cells; actives raise or lower the signal. In a few lines: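 tPA measured by ELISA 24 h after dosing human primary bronchial epithelial cells (BE3C system). Changes in either direction were fitted against DMSO. Parallel cultures were stained with SRB to flag overt cytotoxicity.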

Read-out in assay [12]: Interleukin-8 (IL8), CXCL8 (gene 3576)
Put plainly: BSK_CASM3C_IL8: BioMAP Diversity Plus: CASM3C Assay for Interleukin-8 (IL8) Biomarker Activity (AID 2283042).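 Note: IL-8 protein level quantified by ELISA.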 As to conditions: primary human coronary artery smooth muscle cells; actives raise or lower the signal.

Read-out in assay [13]: Human Leukocyte Antigen - DR isotype (HLADR), HLA-DRA (gene 3122)
Put plainly: BSK_CASM3C_HLADR: BioMAP Diversity Plus: CASM3C Assay for Human Leukocyte Antigen - DR isotype (HLADR) Biomarker Activity (AID 2283043).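 Note: cell-surface HLA-DR protein level quantified by ELISA.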 As to conditions: primary human coronary artery smooth muscle cells; actives raise or lower the signal.

Read-out in assay [14]: Macrophage colony-stimulating factor (MCSF), CSF1 (gene 1435)
Put plainly: BSK_CASM3C_MCSF: BioMAP Diversity Plus: CASM3C Assay for Macrophage colony-stimulating factor (MCSF) Biomarker Activity (AID 2283044).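 Note: M-CSF protein amount quantified by ELISA after 24 h exposure.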 The settings on record: primary human coronary artery smooth muscle cells; actives raise or lower the signal.

Read-out in assay [15]: Low-density lipoprotein receptor (LDLR), LDLR (gene 3949)
Kind of assay: BSK_CASM3C_LDLR: BioMAP Diversity Plus: CASM3C Assay for Low-density lipoprotein receptor (LDLR) Biomarker Activity (AID 2283045).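 Note: LDLR protein level on the cell surface quantified by ELISA.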 As to conditions: primary human coronary artery smooth muscle cells; actives raise or lower the signal.

Read-out in assay [16]: Monocyte Chemoattractant Protein-1 (MCP1), CCL2 (gene 6347)
Kind of assay: BSK_CASM3C_MCP1: BioMAP Diversity Plus: CASM3C Assay for Monocyte Chemoattractant Protein-1 (MCP1) Biomarker Activity (AID 2283046).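 Note: MCP-1 level quantified by ELISA 24 h after dosing.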 The settings on record: primary human coronary artery smooth muscle cells; actives raise or lower the signal.

Assay [17] in a line: BSK_CASM3C_Proliferation: Cell Proliferation Assessment in the BioMAP Diversity Plus: CASM3C Assay (AID 2283047).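 Note: sulforhodamine B total protein stain as relative cell number at 560 nm; sub-confluent cells exposed 48 h before staining; fitted both ways against DMSO so gain or loss of cell number.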 The settings on record: primary human coronary artery smooth muscle cells.
Read-out in assay [18]: Monokine induced gamma interferon (MIG), CXCL9 (gene 4283)
Kind of assay: BSK_CASM3C_MIG: BioMAP Diversity Plus: CASM3C Assay for Monokine induced gamma interferon (MIG) Biomarker Activity (AID 2283048).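 Note: MIG protein level measured by ELISA.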 The settings on record: primary human coronary artery smooth muscle cells; actives raise or lower the signal.

Read-out in assay [19]: serum amyloid A (SAA), SAA1 (gene 6288)
Put plainly: BSK_CASM3C_SAA: BioMAP Diversity Plus: CASM3C Assay for serum amyloid A (SAA) Biomarker Activity (AID 2283049).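 Note: SAA protein level quantified by ELISA.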 The settings on record: primary human coronary artery smooth muscle cells; actives raise or lower the signal.

Assay [20] in a line: BSK_CASM3C_SRB: Viability Assessment in the BioMAP Diversity Plus: CASM3C Assay (AID 2283050). The settings on record: primary human coronary artery smooth muscle cells.

Activity calls are given as the source filed them. Rule for the calls: active = hit-call score of the fitted dose curve at least 0.9, where 1 is the maximum; inactive = score below 0.9.

Regarding `CCCCCCCCCCC`, the result in assay [1], in assay [2], in assay [3], in [4], in assay [5] and in [6] was inactive. The result in assay [7], in assay [8], in [9], in assay [10], in assay [11] and in assay [12] was inactive. The outcome in assay [13], in assay [14], in assay [15], in assay [16], in assay [17] and in [18] was inactive. For the same molecule, the result in assay [19] and in [20] was inactive.
On to `O=C(N[C@@H](Cc1ccccc1)[C@@H](O)C(=O)N1C[C@@H](O)[C@@H](O)C1)c1cc2cc(Cl)ccc2[nH]1`, for which the result in assay [1], in assay [2], in assay [3], in [4], in assay [5] and in [6] was inactive. The outcome in assay [7], in [8], in [9], in assay [10], in assay [11] and in assay [12] was inactive. Further, the outcome in assay [13], in assay [14], in [15], in assay [16], in assay [17] and in assay [18] was inactive. Moreover, the result in [19] and in [20] was inactive.
Turning to `CCCCCCCCCCCC(=O)OC`, the outcome in assay [1], in [2], in assay [3], in assay [4], in assay [5] and in assay [6] was inactive. The outcome in assay [7], in assay [8], in assay [9], in assay [10], in [11] and in assay [12] was inactive. For the same molecule, the result in assay [13], in assay [14], in assay [15], in assay [16], in [17] and in [18] was inactive. For the same molecule, the outcome in [19] and in [20] was inactive.
Take `Cc1ccc(Cl)cc1`: the outcome in assay [1], in assay [2], in [3], in assay [4], in [5] and in assay [6] was inactive. Moreover, the result in assay [7], in assay [8], in assay [9], in [10], in [11] and in [12] was inactive. In addition, the outcome in [13], in assay [14], in [15], in assay [16], in assay [17] and in [18] was inactive. The outcome in [19] and in assay [20] was inactive.
With `Nc1ccccc1N`, the result in [1], in assay [2], in assay [4], in assay [5], in assay [6] and in assay [7] was inactive. The result in assay [8], in assay [9], in assay [10], in [11], in assay [12] and in assay [13] was inactive. The result in assay [14], in assay [15], in [16], in [17], in assay [18] and in assay [19] was inactive. Also, in assay [20], the result was inactive. The half-maximal activity concentration (AC50) (in general, the concentration giving half of the maximal activity seen) in assay [3] was 4.07 µM (active).
On to `CN1CCCC1=O`, for which the result in assay [1], in [2], in assay [3], in [4], in [5] and in [6] was inactive. In addition, the result in assay [7], in assay [8], in assay [9], in [10], in [11] and in assay [12] was inactive. Also, the outcome in assay [13], in [14], in [15], in assay [16], in [17] and in assay [18] was inactive. The outcome in [19] and in [20] was inactive.

Source of the values: PubChem BioAssay (EPA / NIEHS).
